Most compounds without a hit are left out; they make up all but 2.8% or so of the library.
pPAFAH FP inh = inhibitors of human plasma PAF acetylhydrolase (pPAFAH). Q13093. inhibition, % at 3.39 µM. hit rate 1.5% among 330,000. recombinant pPAFAH, FP-rhodamine probe fluorescence polarization;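 active means inhibition above the mean inhibition across the screen plus 3 SD, cut at about 25% in these data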;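 further: inhibitors block binding of the rhodamine activity-based probe so polarization drops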
Target sequence (Q13093 whole entry, looked up): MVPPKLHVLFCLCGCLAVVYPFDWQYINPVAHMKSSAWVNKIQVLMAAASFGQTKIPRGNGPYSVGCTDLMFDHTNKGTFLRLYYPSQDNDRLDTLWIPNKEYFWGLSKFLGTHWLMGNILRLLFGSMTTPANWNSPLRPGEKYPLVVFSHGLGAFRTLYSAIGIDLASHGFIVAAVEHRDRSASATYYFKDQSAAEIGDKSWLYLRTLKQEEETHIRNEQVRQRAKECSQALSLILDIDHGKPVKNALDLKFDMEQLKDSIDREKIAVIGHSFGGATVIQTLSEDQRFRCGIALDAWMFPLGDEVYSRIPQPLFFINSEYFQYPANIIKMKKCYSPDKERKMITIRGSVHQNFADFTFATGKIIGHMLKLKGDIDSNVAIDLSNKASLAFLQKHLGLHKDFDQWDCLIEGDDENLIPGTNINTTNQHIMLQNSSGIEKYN
HTRA1 inhibitor = blocks human HTRA1 serine peptidase; hit rate 0.5% among 340,000; inhibition, % at 5.96 µM; recombinant HTRA1, FP-rhodamine activity-based probe, fluorescence polarization; AID 504803; in the data active means inhibition above about 36%
PAFAH2 FP inh = inhibitors of human PAFAH2 | Q99487 | recombinant PAFAH2, FP-rhodamine activity probe, fluorescence polarization | inhibition, % at 3.39 µM | hit rate 0.99% among 340,000;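 active means inhibition above the mean over all tested compounds plus 3 SD, cut at about 30% in these data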;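 further: inhibitors block probe labeling of enzyme so polarization drops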
PAFAH1B3 inh = PAFAH1B3 (human) inhibition | recombinant PAFAH1B3, FP-rhodamine probe, fluorescence polarization | hit rate 0.28% among 340,000 | inhibition, % at 3.39 µM | Q15102;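 active means inhibition above the screen-wide average of all tested compounds plus 3 SD, cut at about 25% in these data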
Target sequence (Q15102 whole entry, looked up): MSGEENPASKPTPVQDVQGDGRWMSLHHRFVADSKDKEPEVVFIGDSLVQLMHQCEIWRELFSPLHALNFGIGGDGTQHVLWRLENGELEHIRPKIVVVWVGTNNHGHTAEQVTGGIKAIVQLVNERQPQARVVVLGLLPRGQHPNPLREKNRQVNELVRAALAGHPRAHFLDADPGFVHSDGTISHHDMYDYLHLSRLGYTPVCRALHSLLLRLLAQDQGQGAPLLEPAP
DAGLB inh = diacylglycerol lipase beta (human) inhibition; Q8NCG7; HEK293T DAGLB membrane lysate, EnzChek fluorogenic substrate; inhibition, % at 5.17 µM; hit rate 0.059% among 340,000; AID 504411; in the data active means inhibition above about 34%
PAFAH1B2 FP inh = PAFAH1B2 (human) inhibition | P68402 | AID 492953 | inhibition, % at 3.39 µM | recombinant PAFAH1B2, FP-rhodamine activity probe, fluorescence polarization | hit rate 1.2% among 340,000;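 active means inhibition above the mean of all tested compounds plus 3 SD, cut at about 24% in these data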
PAFAH2 confirm = confirmation of human PAFAH2 inhibitors | shares compounds with PAFAH2 FP inh | recombinant PAFAH2, FP-rhodamine activity probe, fluorescence polarization | inhibition, % at 3.39 µM | hit rate 65% among 2,300 | AID 493030;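 active means mean inhibition over three repeats above a set limit taken from the earlier primary screen, cut at about 30% in these data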;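 further: inhibitor blocks binding of rhodamine activity probe so polarization falls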
Of the large screens only hits and unclear results are named; the others gave an inactive call (follow-up assays come after a bar, where shown).

O=C(COC(=O)C1C2CC3OC(=O)C1C3C2)Nc1ccccc1 (stereo not given)	PAFAH2 FP inh 74.8 | PAFAH2 confirm 66.1
CCN(CC)S(=O)(=O)c1ccc(O)c(C(=O)OCC(=O)NC23CC4CC(CC(C4)C2)C3)c1	PAFAH2 FP inh 77.4 | PAFAH2 confirm 68.1
O=C(COC(=O)C1=COCCO1)NC1CCCCC1	PAFAH2 FP inh 57.5 | PAFAH2 confirm 55.5
Cc1ccc(C(=O)OCC(=O)NCc2cccs2)cc1	PAFAH2 FP inh 52.9 | PAFAH2 confirm 46.4
O=C(COC(=O)/C=C/c1ccc(OC(F)F)cc1)NCc1cccs1	PAFAH2 FP inh 46.3 | PAFAH2 confirm 40.8
CS(=O)(=O)c1ccc(C(=O)OCC(=O)Nc2cccnc2Cl)cc1[N+](=O)[O-]	none
Cc1ccc(NC(=O)COC(=O)c2ccc(OC(F)F)cc2)cc1S(=O)(=O)N1CCCCC1	PAFAH2 FP inh 51.4 (no result: pPAFAH FP inh) | PAFAH2 confirm 42.2
O=C(COc1ccccc1[N+](=O)[O-])OCCCOC(=O)COc1ccccc1[N+](=O)[O-]	none
CN(C)CCCN1C(=O)c2cccc3c(Br)ccc(c23)C1=O	none
O=C(NCC(c1cccs1)N1CCOCC1)c1ccccc1NS(=O)(=O)c1ccc(Cl)c([N+](=O)[O-])c1 (stereo not given)	PAFAH2 FP inh 42.6 | PAFAH2 confirm 81.0
Cc1nc2ccc(S(=O)(=O)NCC(=O)NCc3ccc4c(c3)OCO4)cc2s1	none
Cc1cc(=O)oc2cc(O)cc(OCc3ccccc3)c12	none (no result: pPAFAH FP inh)
Cc1ccc(C)c(NC(=O)COC(=O)c2ccc3c(c2)OCCO3)c1	PAFAH2 FP inh 53 | PAFAH2 confirm 61
CN(C)S(=O)(=O)c1cccc(NC(=O)COC(=O)c2ccc3c(c2)OCO3)c1	PAFAH2 FP inh 55.1 | PAFAH2 confirm 56.5
CCN1C(=O)/C(=C\c2ccc(-c3cccc(C(=O)OC)c3)o2)SC1=Nc1ccc(C(=O)O)cc1	none (no result: HTRA1 inhibitor, PAFAH2 FP inh, PAFAH1B3 inh, DAGLB inh, PAFAH1B2 FP inh)
COc1cc(OC)c(C(=O)OCC(=O)NC2CCCCCCC2)cc1OC	PAFAH2 FP inh 74.7 | PAFAH2 confirm 82.6
O=C(NNC(=O)c1ccccc1[N+](=O)[O-])c1ccc(NS(=O)(=O)c2cccs2)cc1	none
O=C1c2ccccc2C(=O)C1c1ccncc1	none
Cc1cccc(C(=O)NCC(=O)NC(C)CCc2ccccc2)c1 (stereo not given)	none
CCN(C(=O)c1c(N)cnn1C)c1ccccc1	none
O=C(c1ccc(Oc2ccc([N+](=O)[O-])cc2Cl)cc1)N1CCCC1	PAFAH2 FP inh 40.4 | PAFAH2 confirm 30.0
O=C(/C=C/c1ccc(O)c(O)c1)OC(Cc1ccc(O)c(O)c1)C(=O)O (stereo not given)	none
COCCn1c(SCc2nc3sc(C(=O)OC)c(C)c3c(=O)[nH]2)nc2ccccc21	none
CCCCNC(=O)COC(=O)c1ccc(SC)cc1OC	PAFAH2 FP inh 45.9 | PAFAH2 confirm inactive
O=C(CCN1CCCO1)NC1CCCc2c1cnn2-c1ccccc1F (stereo not given)	none
COc1cc(C(NC(C)=O)NC(C)=O)ccc1OCc1ccccc1	none
S=c1[nH]nc(-c2ccco2)n1/N=C/C=C/c1ccco1	PAFAH2 FP inh 46 | PAFAH2 confirm inactive
CCN(CC(=O)Nc1c(F)cccc1F)C(=O)CCCNC(=O)c1ccc(Cl)cc1	none
NC(=O)c1ccc(N=Nc2c(O)c3ccccc3[nH]c2=O)cc1	none (no result: HTRA1 inhibitor, PAFAH2 FP inh, PAFAH1B3 inh, DAGLB inh, PAFAH1B2 FP inh)
O=C(COC(=O)c1ccc(Cl)cc1)NC1CCCCCC1	PAFAH2 FP inh 78.0 | PAFAH2 confirm 78.8
CC1(C)C(/C=C/C=C/C=C/C=C2\N(CCCCS(=O)(=O)O)c3ccc4ccccc4c3C2(C)C)=[N+](CCCCS(=O)(=O)[O-])c2ccc3ccccc3c21	pPAFAH FP inh 28.9, PAFAH2 FP inh 42.9 | PAFAH2 confirm inactive
COC(=O)c1ccc(COC(=O)C(NC(=O)Cc2ccccc2)C(C)C)cc1 (stereo not given)	none (no result: pPAFAH FP inh)
CC1CC1C(=O)OCC(=O)Nc1cccc([N+](=O)[O-])c1 (stereo not given)	PAFAH2 FP inh 82.1 | PAFAH2 confirm 83.6
COc1ccccc1C(=O)OCC(=O)NC12CC3CC(CC(C3)C1)C2	PAFAH2 FP inh 73.9 (no result: pPAFAH FP inh) | PAFAH2 confirm 81.6
COc1ccc(OC)c(CCNC(=O)CCc2nnc3ccc(N4CCOCC4)nn23)c1	none
O=C(COC(=O)c1ccc(CO)cc1)NCc1cccs1	PAFAH2 FP inh 42.6 | PAFAH2 confirm 34.6
COc1cc(OC)c(C(=O)OCC(=O)NC23CC4CC(CC(C4)C2)C3)cc1OC	PAFAH2 FP inh 96.8 | PAFAH2 confirm 81.6
CC(C)(C)NC(=O)COC(=O)c1ccc(NC(=O)CC#N)cc1	PAFAH2 FP inh 67.0 | PAFAH2 confirm 52.9
CC(=O)Nc1cccc(C(=O)OCC(=O)NC2CCCCCCC2)c1	PAFAH2 FP inh 84.2 | PAFAH2 confirm 83.5
O=C(NCc1cccnc1)c1c(O)c2cccc3c2n(c1=O)CCC3	none
C=CCNc1nc(C(=O)OCC(=O)Nc2cccc(SC)c2)cs1	PAFAH2 FP inh 62 (no result: pPAFAH FP inh) | PAFAH2 confirm 51
CC(C)CC(NC(=O)C(NC(=O)C1CCC(=O)N1C(=O)OCc1ccccc1)C(C)C)C(=O)N1CCCC1C(N)=O (stereo not given)	PAFAH2 FP inh 39.6 | PAFAH2 confirm 41.4
COCC(=O)c1[nH]c2ccccc2c1C	none
COc1ccc(S(=O)(=O)NCCc2c[nH]c3ccc(C)cc23)cc1	none (no result: pPAFAH FP inh)
CNS(=O)(=O)c1cccc(C(=O)OCC(=O)Nc2ccc(OC)cc2[N+](=O)[O-])c1	PAFAH2 FP inh 31.2 | PAFAH2 confirm inactive
O=C(COC(=O)c1ccc(O)cc1O)NC12CC3CC(CC(C3)C1)C2	PAFAH2 FP inh 74.6 | PAFAH2 confirm 59.9
Cc1ccccc1N1CCN(C2=NC(=O)/C(=C\c3cccs3)S2)CC1	PAFAH2 FP inh 41 | PAFAH2 confirm 31
Oc1c(Br)cc(Br)cc1CNn1cnnc1	none
CC(=O)c1cccc(NC(=O)COC(=O)c2ccc3c(c2)OCO3)c1	PAFAH2 FP inh 74.4 | PAFAH2 confirm 70.7
CCc1ccccc1Nc1nc(N)nc(COC(=O)c2c(C)noc2C)n1	none
O=c1oc(-c2cccs2)nc2ccccc12	PAFAH2 FP inh 56 | PAFAH2 confirm 35
O=C(Cc1cccs1)NCc1ccccc1	none
COc1ccc(N2C(=O)C3[C@@H](C2=O)C2(Cl)C(Cl)=C(Cl)C3(Cl)C2(OC)OC)cc1 (stereo not given in full)	PAFAH2 FP inh 32.6 | PAFAH2 confirm 31.3
O=C(CNC(=S)N(CCCN1CCOCC1)Cc1cccs1)NCc1ccc(Cl)cc1	PAFAH2 FP inh 48.3 | PAFAH2 confirm 37.3
CCSc1nnc(NC(=O)C2CSC3(C)CCC(=O)N23)s1 (stereo not given)	none
N#CCC(=O)Nc1ccc(C(=O)OCC(=O)NNC(=O)c2ccc(Cl)cc2)cc1	none
O=C(CO/N=C/c1ccc(OC(F)F)cc1)NCc1cccs1	none
